# An excerpt weighted towards active compounds, which were near 2.8% of everything screened.
# Pol kappa inh-1: blocks human DNA polymerase kappa activity; Q9UBT6; purified Pol kappa, fluorescent DNA synthesis assay, 10 min; Potency, µM (series often up to 107 µM), usual class: inhibitors; actives 0.53% (n = 400,000); AID 588579
#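 Fluorescent qHTS in 1536-well format: enzyme (10 nM) and compound sat 15 min at room temperature before 50 nM substrate (final) was added. Signal taken at 0 and 10 min; no-enzyme buffer wells were negative controls.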
# WRN helicase inh: inhibitors of human WRN helicase | WRN helicase unwinding, fluorescent forked duplex, kinetic | Potency, µM (top dose mostly 114 µM), most hits filed as inhibitors | actives 0.46% (n = 360,000); further: nearly all actives have a fitted effect of over 55% in size
#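 Fluorescence dequenching readout, ex 525 nm/em 598 nm, kinetic mode: forked duplex DNA (100 nM final) with adjacent fluorophore and quencher unwound by WRN (20 nM final) with 2 mM ATP. Compound preincubation 15 min, room temperature.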
# Pol eta inh-1: blocks human DNA polymerase eta activity | Q9Y253 | recombinant Pol eta, fluorescent DNA replication assay | Potency, µM (highest dose often 114 µM), most hits filed as inhibitors | actives 1.2% (n = 390,000) | AID 588591
#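 Pol eta at 10 nM preincubated with compounds 15 min at room temperature; reaction started with fluorescent substrate (50 nM final) and read kinetically at 0 and 10 min.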
# POLB inh: inhibitors of human DNA polymerase beta; Pol beta primer extension/strand displacement, fluorescence kinetic; Potency, µM (doses to about 114 µM), actives largely listed as inhibitors; actives 1.3% (n = 340,000); AID 485314
#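 Enzyme-only controls used 10 nM Pol beta; buffer lacking enzyme served as negative control. Compound preincubated 15 min, then 50 nM substrate added; 0 and 10 min reads at room temperature.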
# PI5P4K alpha inh: blocks human PI5P4K alpha kinase activity | P48426 | PI5P4Kalpha enzyme, ADP-Glo luminescence, 60 min; active compounds read low | max response, % | actives 1.2% (n = 330,000) | AID 652105; active means max response of -50% or lower; inconclusive means between -30% and -50%; inactive means -30% or higher; further: value at the top dose of about 77 µM
#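 Single end-point luminescence (ADP-Glo) quantified ADP from PI5P4Kalpha turnover; ATP 5 microM final, 1 h at RT, 0.1% CHAPS and 0.28 mM EGTA in HEPES pH 7.4.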
# POLI inh: blocks human DNA polymerase iota activity; actives 1% (n = 390,000); AID 588590; Potency, µM (highest dose often 115 µM), actives largely listed as inhibitors; Pol iota fluorescent replication assay, 10 min; Q9UNA4
# Target sequence (Q9UNA4 whole entry, looked up): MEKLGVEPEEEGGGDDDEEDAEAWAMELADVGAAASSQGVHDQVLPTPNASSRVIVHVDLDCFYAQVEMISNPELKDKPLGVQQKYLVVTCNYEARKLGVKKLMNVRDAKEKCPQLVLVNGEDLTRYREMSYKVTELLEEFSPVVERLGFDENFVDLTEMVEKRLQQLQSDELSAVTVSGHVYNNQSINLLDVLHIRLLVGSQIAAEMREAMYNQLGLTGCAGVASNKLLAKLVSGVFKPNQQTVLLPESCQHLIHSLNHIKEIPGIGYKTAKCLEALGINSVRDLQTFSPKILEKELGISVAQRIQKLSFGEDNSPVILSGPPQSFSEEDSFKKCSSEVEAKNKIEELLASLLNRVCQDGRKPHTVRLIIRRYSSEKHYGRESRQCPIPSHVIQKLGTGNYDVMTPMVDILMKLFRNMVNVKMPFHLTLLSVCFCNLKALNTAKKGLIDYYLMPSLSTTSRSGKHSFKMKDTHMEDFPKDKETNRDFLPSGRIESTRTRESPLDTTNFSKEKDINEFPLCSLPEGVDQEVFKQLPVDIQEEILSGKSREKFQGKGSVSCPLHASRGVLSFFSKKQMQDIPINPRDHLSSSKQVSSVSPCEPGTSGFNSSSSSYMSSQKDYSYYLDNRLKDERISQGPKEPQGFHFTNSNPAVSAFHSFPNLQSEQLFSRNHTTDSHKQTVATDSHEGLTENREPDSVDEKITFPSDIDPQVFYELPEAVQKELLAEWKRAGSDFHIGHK
#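 Fluorescent replication assay read twice, at 0 min and 10 min after adding 50 nM (final) substrate. Enzyme (10 nM) and compounds were first incubated 15 min at room temperature; enzyme-free buffer wells were negative controls.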
# PGK validate: blocks T. brucei phosphoglycerate kinase | shares compounds with Pol kappa inh-1 | TbPGK coupled GAPDH assay, Kinase-Glo luminescence | Potency, µM (doses to about 57.5 µM), most hits filed as inhibitors | actives 79% (n = 500); further: nearly all actives have a fitted effect of over 65% in size
# Pol iota confirm: Human Pol iota inhibitor confirmatory assay. shares compounds with Pol kappa inh-1. Pol iota primer extension, TAMRA/BHQ fluorescence. Potency, µM, most hits filed as inhibitors. actives 77% (n = 1,500). AID 720496
# Pol kappa inh-2: confirmation of human DNA polymerase kappa inhibitors; actives 76% (n = 920); AID 720501; purified Pol-kappa, fluorescent strand-displacement substrate; Potency, µM, usual class: inhibitors; shares compounds with Pol eta inh-1
# Pol eta inh-2: confirmation of human DNA polymerase eta inhibitors; Potency, µM, hits mostly inhibitors; shares compounds with Pol eta inh-1; Pol eta primer extension, TAMRA/BHQ fluorescence, 10 min; actives 64% (n = 2,600)
# A number is an active result; n = inactive; u = inconclusive; x = not tested or not shown; [ ] = dose if it differs, or a comment. Unless noted, the call rests on the fitted dose curve; in most records, active means well fitted curve in the direction sought with a large enough effect; inconclusive means small, poorly fitted or top-dose-only effect, or another doubt; inactive means no such curve, though single readings can be large; an effect the other way counts as inactive or inconclusive.
SMILES,Pol kappa inh-1,WRN helicase inh,Pol eta inh-1,POLB inh,PI5P4K alpha inh,POLI inh,Pol iota confirm,others
O=C(/C=C/c1ccco1)N1CCN(S(=O)(=O)c2ccccc2)CC1,u,n,18µM,x,u,50µM,x,PGK validate=9.2µM;Pol kappa inh-2=u;Pol eta inh-2=u
COc1ccc2c(c1)c(=O)c(C(=O)c1ccc(F)cc1)cn2CC(=O)Nc1ccc(F)cc1,n,n,n,n,n,n,x,
Cc1cnc(C)c(Nc2nc(C(N)Cc3ccc(C(F)(F)F)cc3)cs2)n1 (stereo unspecified),x,n,x,x,n,x,x,
CCN(CC)S(=O)(=O)c1cccc(C(=O)N/N=C/c2ccc(O)c(O)c2O)c1,u,25.1µM,u,n,-69.6,u,u,
CN(C(=O)COC(=O)c1ccccc1OCC(=O)Nc1ccc(Br)cc1)c1ccccc1,n,x,x,x,x,n,x,
O=C(Cn1c(=O)n(-c2ccc(Cl)cc2)c(=O)c2sc3ccccc3c21)NC1CCCC1,n,x,n,n,x,n,x,
CCOC(=O)C1CCN(C(=O)C(=O)Nc2ccc3nc4n(c(=O)c3c2)CCCCC4)CC1,n,n,n,n,n,n,x,
O=C(COC(=O)c1ccc(F)c(S(=O)(=O)N2CCOCC2)c1)Nc1ccc(Cl)cn1,x,n,n,x,n,x,x,
O=C(O)/C=C\C(=O)Nc1ccc(Oc2ccccc2)cc1,n,n,n,n,x,n,x,
Cc1cc(N(C)C)ccc1/C=C/c1ccnc2ccccc12,n,x,x,x,x,n,x,
CSc1nsc(/C=C/Nc2ccc(C(=O)O)cc2)c1C#N,n,n,28.2µM,31.6µM,n,n,75.2,Pol eta inh-2=42.6
COC(=O)C1(Cc2ccc(O)cc2)OC(=O)C(O)=C1c1ccc(O)cc1 (stereo unspecified),u,u,11.2µM,20µM,u,12.6µM,42.3,Pol eta inh-2=26.9
COc1cc(NC(=O)Nc2cccn3nc(COCCO)nc23)cc(OC)c1OC,x,n,x,x,n,x,x,
COc1cc(/C=C(\C#N)c2nc3ccccc3s2)cc([N+](=O)[O-])c1O,89µM,u,u,40µM,-72,u,75,Pol eta inh-2=76
COCC(=O)N1CCC[C@@]2(CCN(Cc3nccs3)C2)C1,n,x,x,x,x,x,x,
O=C1CS/C(=N\N=C\c2ccco2)N1c1ccccc1,u,n[11.6 µM],u,u,u,u,x,Pol kappa inh-2=u;Pol eta inh-2=u
Cc1cccc(C)c1NC(=O)CN(C)C(=O)c1cccc(-n2cccc2)c1,u,70.8µM,10µM,x,u,8.91µM,u,
Cc1nnc(SCC(=O)Nc2nc(-c3ccccc3)cs2)n1N,n,n,n,n,x,n,x,
NC1=NC(=O)/C(=C\c2ccco2)S1,40µM,50µM,18µM,u,-96,u,17,Pol kappa inh-2=12;Pol eta inh-2=27
Cc1cc(/C=C(/C#N)c2nc3ccccc3[nH]2)c(C)n1-c1cc(C(=O)O)cc(C(=O)O)c1,39.8µM,44.7µM,3.98µM,14.1µM,-78.9,u,37.7,Pol eta inh-2=16.9
COc1ccc(Br)cc1/C=C/C(=O)Nc1ccc2ccccc2c1,n,n,n,n,n,n,x,
O=[N+]([O-])c1ccccc1NC(=S)N/N=C/c1ccc(O)c(O)c1,20µM,10.6µM,3.55µM,3.55µM,-63.1,8.91µM,47.4,Pol eta inh-2=21.3
OCC1CCCC(n2cnc3c(=S)nc[nH]c32)O1 (stereo unspecified),n,n,n,n,n,n,x,
C[C@H]1CC2C3CCC4=CC(=O)C=C[C@]4(C)[C@@]3(Cl)[C@@H](O)C[C@]2(C)[C@@]1(O)C(=O)CO (stereo partly specified),n,x,x,x,x,x,x,
CSCCC(NC(=O)c1ccco1)C(=O)Nc1ccc(C)cn1 (stereo unspecified),n,n,u,x,n,n,x,
SMILES,Pol kappa inh-1,WRN helicase inh,Pol eta inh-1,POLB inh,PI5P4K alpha inh,POLI inh,Pol iota confirm,others
CCCc1nnc(NC(=O)C(CC)Sc2nnc3c4ccccc4n(C)c3n2)s1 (stereo unspecified),n,x,n,n,x,n,x,
O=C(c1ccc(COc2ccc(F)cc2)o1)n1cccn1,n,n,n,n,n,n,x,
NS(=O)(=O)c1ccc(N/N=C/c2ccc(O)c(O)c2O)c([N+](=O)[O-])c1,10µM,u,2.51µM,1.26µM,-75.4,2.82µM,16.8,Pol eta inh-2=15.1
CCOC(=O)C1CCN(C(=O)C2CCN(C3=NS(=O)(=O)C(c4ccc(C)cc4)=C3CC)CC2)CC1,n,x,n,n,x,n,x,
COc1ccccc1Nc1cc2ccccc2c(=O)[nH]1,x,x,x,x,x,x,42,Pol eta inh-2=27
O=C(O)COc1ccc2c(c1)O/C(=C\c1ccco1)C2=O,79µM,u,5µM,32µM,u,11µM,27,Pol kappa inh-2=6.7;Pol eta inh-2=30
COc1ccccc1NC(=O)C1=C(C)Nc2ncnn2C1c1ccc[nH]1 (stereo unspecified),n,x,32µM,16µM,x,79µM,60,Pol eta inh-2=60
O=C(O)c1ccccc1NS(=O)(=O)c1ccc(N/N=C/c2ccc(O)c(O)c2)c([N+](=O)[O-])c1,31.6µM,11.2µM,2.51µM,x,-95.8,7.94µM,26.7,PGK validate=10.3µM;Pol kappa inh-2=16.8;Pol eta inh-2=30.1
O=C(N/N=C/c1ccncc1)c1ccccn1,n,n,n,n,n,n,x,
O=C(Cc1cccs1)N/N=C/C=C/c1ccco1,79.4µM,u,8.91µM,17.8µM,-58.2,28.2µM,u,Pol kappa inh-2=29.9;Pol eta inh-2=u
N#Cc1c(-c2ccco2)cc(-c2ccccc2)[nH]c1=O,u,n[11.6 µM],n,u,n,10µM,42.3,Pol kappa inh-2=11.9;Pol eta inh-2=26.9
O=C(Nc1nc2ccccc2[nH]1)c1ccccc1F,n,n,n,n,n,n,x,PGK validate=8.19µM
CN(C)c1ccc(/C=C/c2ccnc3ccc(I)cc23)cc1,n,x,x,x,x,n,x,
Cc1nnc(N2C(=O)c3oc4ccccc4c(=O)c3C2c2ccco2)s1 (stereo unspecified),u,u,u,20µM,n,u,u,Pol eta inh-2=u
Cn1nnnc1Sc1ncnc2scc(-c3ccc(C(F)(F)F)cc3)c12,n,x,n,x,x,n,x,
O=C(Nc1ccccc1N1CCCC1)C1CCCO1 (stereo unspecified),n,n,n,x,n,n,x,
CC(=O)Nc1c2c(nn1-c1ccc(F)cc1)CSC2,n,n,n,n,n,n,x,
O=C(NC(Cc1ccccc1)C(=O)O)/C(=C/c1ccc([N+](=O)[O-])cc1)NC(=O)c1ccc(Br)o1 (stereo unspecified),n,n,n,n,n,n,x,
O=C1Nc2cc3c(cc2C1=O)sc1ccccc13,u,44.7µM,44.7µM,39.8µM,n,31.6µM,u,

# Compound activity (PubChem BioAssay)
